This is a sample that favours compounds with a hit; in the whole collection about 3.6% have one here.
Myeloid diff MLP: induction of myeloid progenitor differentiation, primary screen, cell-based, flow cytometry, MLPCN library; ER-HoxA9 myeloid progenitors, lysozyme-GFP differentiation; calls only at 10 µM; 1% of 360,000 active; AID 624256, 2012;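 active means normalized GFP-positive differentiation at or above the plate's own cutoff, the solvent-only control mean plus 3 SD; inconclusive means no clear call, values can overlap the other calls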;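 further: cells exposed to compound for four days before flow analysis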
FAS TE block: FAS thioesterase domain inhibitors, primary screen, biochemical, fluorescence intensity, uHTS; Fatty acid synthase (Homo sapiens), P49327; recombinant FAS-TE, OMFH fluorogenic substrate, fluorescence endpoint; inhibition, % at 15 µM; 0.67% of 360,000 active; AID 602261, 2012;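 active means compounds whose normalised, plate-corrected inhibition of enzyme fluorescence in the single-dose primary screen is 50% or more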
CRFBP-R2 block: antagonists of CRF-BP/CRF-R2 complex, primary screen, cell-based, HEK293, calcium dye fluorescence, uHTS. CRF-induced calcium fluorescence. inhibition, % at 11.8 µM. 0.59% of 350,000 active. AID 588475, 2011;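 active means inhibition of the ligand-induced calcium signal above about 50% at the single tested concentration, limit read from the data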
NRP1-CendR mod: modulators of CendR peptide binding to NRP-1, primary screen, biochemical, fluorescence polarization, uHTS. Neuropilin-1 (Homo sapiens), O14786. FAM-RPARPAR peptide binding to NRP-1. inhibition, % at 25 µM. 0.85% of 360,000 active;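 active means inhibition or corrected inhibition above about 18%, plus a signal ratio from 0.5 to 1.5, limit read from the data, passing the limit was not always enough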
Target sequence (O14786 whole entry, looked up): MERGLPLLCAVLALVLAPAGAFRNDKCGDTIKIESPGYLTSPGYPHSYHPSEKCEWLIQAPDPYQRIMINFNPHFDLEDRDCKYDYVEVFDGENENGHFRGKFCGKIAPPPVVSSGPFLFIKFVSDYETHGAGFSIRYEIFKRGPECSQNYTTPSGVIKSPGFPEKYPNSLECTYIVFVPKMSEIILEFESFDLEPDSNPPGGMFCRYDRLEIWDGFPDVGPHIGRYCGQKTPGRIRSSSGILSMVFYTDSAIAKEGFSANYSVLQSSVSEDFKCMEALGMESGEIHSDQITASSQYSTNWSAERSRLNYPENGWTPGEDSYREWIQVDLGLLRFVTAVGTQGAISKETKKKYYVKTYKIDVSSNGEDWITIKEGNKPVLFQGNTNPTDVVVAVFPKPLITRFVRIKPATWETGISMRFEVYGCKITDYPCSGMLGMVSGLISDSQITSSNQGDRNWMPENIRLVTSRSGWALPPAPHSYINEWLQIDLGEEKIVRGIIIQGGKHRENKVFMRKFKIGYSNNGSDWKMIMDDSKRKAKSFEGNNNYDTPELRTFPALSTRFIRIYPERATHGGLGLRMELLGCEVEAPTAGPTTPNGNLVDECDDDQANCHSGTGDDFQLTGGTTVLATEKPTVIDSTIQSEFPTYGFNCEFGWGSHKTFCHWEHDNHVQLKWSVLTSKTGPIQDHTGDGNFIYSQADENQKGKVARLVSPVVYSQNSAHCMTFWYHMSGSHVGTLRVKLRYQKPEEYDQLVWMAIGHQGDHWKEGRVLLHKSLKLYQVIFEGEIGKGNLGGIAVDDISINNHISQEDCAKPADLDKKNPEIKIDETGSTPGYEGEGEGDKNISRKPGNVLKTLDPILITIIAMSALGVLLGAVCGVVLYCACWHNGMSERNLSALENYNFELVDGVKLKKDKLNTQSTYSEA
NadD inh: inhibitors of S. aureus NadD, primary screen, biochemical, colorimetric, uHTS; purified NadD enzyme, colorimetric absorbance read-out; inhibition, % at 20 µM; 0.78% of 360,000 active; in the data active means inhibition above about 26%
FAS-TE conf: FAS thioesterase domain inhibitors, confirmation, biochemical, fluorescence intensity, single concentration; shares compounds with FAS TE block; recombinant FAS-TE, OMFH fluorogenic substrate; inhibition, % at 15 µM; 45% of 2,300 active; AID 624325, 2012;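 active means compounds inhibiting the enzyme by at least 50% at 15 µM in any one of the replicates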
Hits are given with their value; 0 = inactive; ? = inconclusive; - = no result shown; + = active, no number.

SMILES	Myeloid diff MLP	FAS TE block	CRFBP-R2 block	NRP1-CendR mod	NadD inh	FAS-TE conf
O=C(CNC(=O)c1ccccc1)N/N=C/c1cc(Br)ccc1O	0	53.7	0	0	0	44.0
CCCCn1c(N)c(N(CC(C)C)C(=O)c2oc3c(Cl)cccc3c2C)c(=O)[nH]c1=O	0	0	0	0	0	-
O=S(=O)(Nc1nc2ccccc2s1)c1cc(F)ccc1F	0	0	0	0	0	-
O=C(C[C@H]1C[C@H](C(=O)N2CCOCC2)[C@@]2(CCC3CCCC3)c3[nH]c4ccc(Cl)cc4c3CCN2C1=O)NCCN1CCOCC1	0	85	0	0	0	76
CC(NC(=O)COC(=O)c1cc([N+](=O)[O-])ccc1N1CCOCC1)c1ccc(F)cc1 (stereo not given)	0	82	0	0	0	84
CCOc1ccc(S(=O)(=O)c2c(C(=O)c3ccccc3)cnc3cc4c(cc23)OCCO4)cc1	0	80	0	0	0	0
CCn1nc(CC(C)C)cc1C(=O)N1CCCC(Nc2ccc(OC)cc2)C1 (stereo not given)	0	0	0	0	0	-
CCCCN(C(=O)c1ccc(Cl)c([N+](=O)[O-])c1)c1c(N)n(CCC)c(=O)[nH]c1=O	0	0	0	0	0	-
COc1ccccc1C(=O)N/C(=C\c1cn(S(=O)(=O)N(C)C)c2ccccc12)C(=O)NCCN1CCOCC1	0	0	0	0	0	-
CN1CCN(CC#Cc2ccccc2)CC1CCO (stereo not given)	0	0	0	0	0	-
O=C(CN1C(=O)c2cccc([N+](=O)[O-])c2C1=O)N1CCc2ccccc2C1	0	59	0	0	0	65
CC(NC(=O)COC(=O)c1cc(NS(=O)(=O)c2ccc(Cl)c([N+](=O)[O-])c2)ccc1O)C1CC2CCC1C2 (stereo not given)	0	53	0	0	0	51
CN1CCN(c2ccc(S(=O)(=O)N3CCOCC3)cc2NC(=O)C2CCCCC2)CC1	0	0	0	0	0	-
CC(C)C[C@H]1C(=O)N2CCC[C@H]2[C@]2(O)O[C@](NC(=O)C3C=C4c5cccc6[nH]c(Br)c(c56)C[C@H]4N(C)C3)(C(C)C)C(=O)N12 (stereo not given in full)	0	52	0	0	0	0
N/C(=N\OC(=O)CC1CCCCC1)c1cccc([N+](=O)[O-])c1	0	62.5	0	0	0	67.8
CN(C)C(=O)c1cccc(-c2cccc(-c3nc(C(=O)NCc4ccccc4)cc4c3[C@H](CCO)N(S(=O)C(C)(C)C)C4)c2)c1 (stereo not given in full)	0	0	-	0	0	-
CCCCOc1ccc(-c2c(C#N)c(N)nc(SCC(N)=O)c2C#N)cc1	0	76	0	0	0	92
CCOc1ccccc1Nc1nnc(SC(C)C(=O)Nc2nc(-c3ccccc3)cs2)s1 (stereo not given)	0	76	0	0	0	0
CCc1ccc(CNC(=O)C(=O)NCC2CCCO2)cc1 (stereo not given)	0	0	0	0	0	-
O=C(C[C@H]1C[C@H](C(=O)N2CCOCC2)[C@@]2(CCC3CCCC3)c3[nH]c4ccc(Cl)cc4c3CCN2C1=O)NCCc1ccccn1	0	83	0	0	0	93
Cc1ccc(C(=O)NCC(=O)OCc2nnc(-c3ccc([N+](=O)[O-])cc3)o2)cc1	0	67.9	0	0	0	53.1
O=C(Nc1ccc(S(=O)(=O)N2CCOCC2)cc1)c1cc([N+](=O)[O-])ccc1Cl	?	65.2	0	0	0	0
O=[N+]([O-])c1ccc(-c2nc(Cl)c3c(n2)CCCC3)o1	-	0	0	0	0	-
C[C@@H]1CN([C@H](C)CO)C(=O)c2cc(NC(=O)Nc3ccc(F)cc3)ccc2O[C@@H](C)CCCCO[C@H]1CN(C)S(=O)(=O)c1cccs1	0	81	0	0	0	78
CC(C)(C)OC(=O)NCCCC[C@H](NC(=O)c1[nH]cnc1C(=O)Nc1ccccc1)C(=O)OC(C)(C)C	0	69	0	21	0	80
SMILES	Myeloid diff MLP	FAS TE block	CRFBP-R2 block	NRP1-CendR mod	NadD inh	FAS-TE conf
Cc1nn(CC(=O)N2CCCCCC2)c(=O)c2cc3occc3n12	0	0	0	0	0	-
O=C(Nc1ccc2c(c1)OCCO2)C(c1cc2ccccc2o1)N1CCN(c2ccc(C(F)(F)F)cn2)CC1 (stereo not given)	0	55	-	0	0	0
COCCN(Cc1cc2ccc(C)cc2n2nnnc12)Cc1nnnn1C(C)(C)C	0	0	0	0	0	-
COCCN(CCOC)C(=O)CSc1ccc(S(=O)(=O)N2CCN(C)CC2)cn1	0	0	0	0	0	-
CCOC(=O)[C@]12CCCC=C1N(Cc1cccc3ccccc13)C(=O)[C@H](CC(=O)NCCCN1CCCC1=O)C2	0	0	-	0	0	-
COc1ccc(-c2[nH]n(-c3ccc([N+](=O)[O-])cc3)c(=O)c2C=NCc2ccccc2)cc1	0	54	0	0	0	0
COc1ccc([N+](=O)[O-])cc1NCC(=O)Nc1cccc(S(=O)(=O)N2CCCC2)c1	0	0	0	0	0	-
Cc1oc(-c2ccc(Cl)cc2)nc1CN1CCCC(C(=O)N2CCOCC2)C1 (stereo not given)	0	0	0	0	0	-
COCCCNC(=O)C[C@H]1C[C@H](C(=O)N2CCOCC2)[C@@]2(CCC3CCCC3)c3[nH]c4ccc(Cl)cc4c3CCN2C1=O	0	86	0	0	0	0
CN(C(=O)c1cccc(NC(=O)Cc2ccc(NC(=O)C3CCN(S(=O)(=O)c4cccc([N+](=O)[O-])c4)CC3)cc2)c1)C1CC1	0	0	0	0	0	-
CCN(CC)C(=O)C1CCCN(c2ccc([N+](=O)[O-])cc2/C=N/NC(=O)c2cccc(O)c2)C1 (stereo not given)	0	66.1	0	0	0	67.7
Nc1nc(/C=C/c2cccnc2)nc(-c2ccccc2O)n1	0	0	0	0	0	-
O=C(O)/C(=C\c1cccs1)c1ccccc1	0	0	0	0	0	-
COc1cccc(Nc2nc(-c3cccs3)nc3ccccc23)c1	0	51.0	0	0	0	0
CCOC(=O)C1CCCN(c2nc3c(C)cccn3c(=O)c2/C=C(\C#N)C(=O)NCc2ccco2)C1 (stereo not given)	0	52	0	0	0	54
COc1ccccc1NS(=O)(=O)c1cc(NC(=O)/C=C/c2cccs2)ccc1N1CCOCC1	?	82	0	0	0	0
O=C(NCCN1CCOCC1)c1ccccc1Cl	0	0	0	0	0	-
CCOC(=O)C1(C(=O)OCC)C(C(=O)c2ccccc2)C1c1ccccc1 (stereo not given)	0	0	0	0	0	-
CC1(C)CC(=O)C2=C(C1)N(Cc1ccco1)C(=O)C2(NC(=O)c1ccc(Cl)cc1Cl)C(F)(F)F (stereo not given)	0	0	0	0	0	-
COc1ccc(CCN=Cc2c(C)[nH]n(-c3ccc([N+](=O)[O-])cc3)c2=O)cc1OC	0	0	0	0	0	-
CN(C(=O)c1cccc(NC(=O)Cc2ccc(NC(=O)C3CCN(S(=O)(=O)c4cccc([N+](=O)[O-])c4)CC3)cc2)c1)C1CCCCC1	0	52	0	0	0	0
CCN(c1ccc(OC)cc1)S(=O)(=O)N1CCCC(C(=O)NC(C)c2ccccc2)C1 (stereo not given)	0	0	-	0	0	-
CN(C)c1cccc(-c2cc(Nc3ccc(C(C)(C)C)cc3)ncn2)c1	0	0	-	0	0	-
Cc1ccccc1-n1c(=O)/c(=C\c2ccco2)s/c1=C(/C#N)C(=O)Nc1ccccc1	0	62	0	0	0	0

Source: PubChem (several laboratories)
